High-throughput results as filed in PubChem.
Sampled rows, rich in hits. Any-hit rate of the full collection: about 0.78%.
NCOA1 inh = SRC1 coactivator transcriptional activity inhibitors, primary screen, cell-based, luminescence | Nuclear receptor coactivator 1 (Homo sapiens), Q15788 | HEK293 GAL4-SRC1 luciferase reporter | inhibition, % at 3.6 µM | 0.12% of 360,000 active | AID 588354, 2011;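 active means inhibition above the campaign mean plus 3 SD, with each screening campaign given its own cutoff, cut at about 60% in these data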;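 further: 0% = DMSO treated cells and 100% = gossypol at 36 µM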
Target sequence (Q15788 whole entry, looked up, the tested form may be a part): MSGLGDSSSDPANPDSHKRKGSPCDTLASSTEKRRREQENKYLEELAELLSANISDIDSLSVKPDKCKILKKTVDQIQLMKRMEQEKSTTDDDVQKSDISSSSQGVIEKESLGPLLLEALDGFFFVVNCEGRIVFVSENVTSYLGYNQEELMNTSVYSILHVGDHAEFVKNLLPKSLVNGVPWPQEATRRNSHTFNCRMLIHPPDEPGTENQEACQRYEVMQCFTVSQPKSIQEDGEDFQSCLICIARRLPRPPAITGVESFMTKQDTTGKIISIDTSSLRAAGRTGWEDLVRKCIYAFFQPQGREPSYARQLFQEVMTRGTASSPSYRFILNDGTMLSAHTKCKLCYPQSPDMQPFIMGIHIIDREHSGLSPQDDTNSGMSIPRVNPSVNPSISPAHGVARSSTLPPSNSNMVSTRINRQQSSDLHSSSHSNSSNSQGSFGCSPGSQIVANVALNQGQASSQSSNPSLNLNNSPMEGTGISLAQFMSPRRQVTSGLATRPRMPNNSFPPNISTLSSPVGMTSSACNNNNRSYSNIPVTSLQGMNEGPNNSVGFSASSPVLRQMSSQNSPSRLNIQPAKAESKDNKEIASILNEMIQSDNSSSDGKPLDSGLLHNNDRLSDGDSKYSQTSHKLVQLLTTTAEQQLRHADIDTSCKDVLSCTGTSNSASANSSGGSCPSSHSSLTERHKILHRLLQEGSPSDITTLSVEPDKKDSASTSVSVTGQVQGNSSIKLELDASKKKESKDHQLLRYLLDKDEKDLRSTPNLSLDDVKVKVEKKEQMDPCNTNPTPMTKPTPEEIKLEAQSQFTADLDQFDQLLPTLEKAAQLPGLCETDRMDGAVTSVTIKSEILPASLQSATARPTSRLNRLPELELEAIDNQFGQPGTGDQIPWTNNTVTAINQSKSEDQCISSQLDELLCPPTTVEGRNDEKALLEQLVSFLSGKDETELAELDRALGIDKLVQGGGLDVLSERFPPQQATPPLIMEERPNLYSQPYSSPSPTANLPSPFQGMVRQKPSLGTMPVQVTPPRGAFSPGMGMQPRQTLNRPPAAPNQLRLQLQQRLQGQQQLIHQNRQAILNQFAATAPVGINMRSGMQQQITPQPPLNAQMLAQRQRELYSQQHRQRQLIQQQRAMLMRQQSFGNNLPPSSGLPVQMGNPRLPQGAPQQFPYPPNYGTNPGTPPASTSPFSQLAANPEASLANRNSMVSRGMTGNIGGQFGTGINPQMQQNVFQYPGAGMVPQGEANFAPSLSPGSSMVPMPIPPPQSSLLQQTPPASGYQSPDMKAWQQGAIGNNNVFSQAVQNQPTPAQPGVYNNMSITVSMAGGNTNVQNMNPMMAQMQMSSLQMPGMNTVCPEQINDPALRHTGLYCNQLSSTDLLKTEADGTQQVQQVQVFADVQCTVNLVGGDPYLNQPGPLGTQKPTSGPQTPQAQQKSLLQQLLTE
SRC2 inh = inhibition of GAL4-SRC2 driven luciferase reporter, primary screen, SRC2 inhibitor project, cell-based, luminescence; Nuclear receptor coactivator 2 (Homo sapiens), Q15596; HEK293 GAL4-SRC2 luciferase reporter; inhibition, % at 9 µM; 0.17% of 370,000 active;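 active means inhibition above the mean inhibition of all tested compounds plus 3 SD, set per campaign, cut at about 52% in these data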;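 further: 0% = DMSO treated cells and 100% = cells given Gossypol at 36 µM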
EBV LMP1 NFkB = EBV LMP1-driven NF-kappaB luciferase reporter inhibitors, primary screen, cell-based, luminescence, single point. LMP1-induced NF-kappaB luciferase reporter cells. inhibition, % at 12.5 µM. 0.69% of 350,000 active; in the data active means inhibition above about 41%;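 further: 0% = neutral control wells and 100% = reference inhibitor control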
NCOA3 inh = SRC3 coactivator transcriptional activity inhibitors, primary screen, cell-based, luminescence | Nuclear receptor coactivator 3 (Homo sapiens), Q9Y6Q9 | inhibition, % at 3.6 µM | HEK293 GAL4-SRC3 luciferase reporter | 0.17% of 360,000 active;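 active means inhibition above a per-campaign cutoff, the mean of all compounds plus 3 SD, cut at about 60% in these data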;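 further: 0% = DMSO-treated cells and 100% = gossypol-treated cells at 36 µM; higher means less SRC3-driven luciferase light from the GAL4 reporter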
LRH-1 inv ag = LRH-1 (NR5A2) inverse agonists, primary screen, cell-based, luminescence, HEK293T, StAR-luciferase reporter. Nuclear receptor subfamily 5 group A member 2 (Homo sapiens), O00482. LRH-1 transfected, 24 h. inhibition, % at 3.6 µM. 0.13% of 360,000 active. AID 602396, 2012;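 active means inhibition above the mean inhibition of all tested compounds plus 3 SD, cut at about 73% in these data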;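 further: 0% = DMSO wells and 100% = reporter-only cells lacking LRH-1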
* marks the source's active call; other numbers are inactive results; i = inactive; x = no result shown.

SMILES	NCOA1 inh	SRC2 inh	EBV LMP1 NFkB	NCOA3 inh	LRH-1 inv ag
CC(C)CC(=NNC(=O)c1ccncc1)c1cc(Cl)ccc1O	53	-5	73*	71*	45
Cn1nnnc1Sc1ncnc2scc(-c3ccc(F)cc3)c12	7	8	71*	4	27
Cc1cccc(/C=N/Nc2ccc3ccccc3n2)c1	36	7	74*	49	21
COc1ccc(C(=O)CSc2nnc(-c3ccc(C(C)(C)C)cc3)n2C)cc1	x	-1	x	x	x
COC(=O)C1=C(C)N(c2cc(C)cc(C)c2)/C(=C/c2ccc(O)cc2)C1=O	7	11	52*	17	33
CCOC(=O)/C(=C/c1ccc(N2CCC(c3ccccc3)=N2)cc1)C(C)=O	-25	x	94*	-17	11
NNc1ccc2c(C(F)(F)F)cc(C(F)(F)F)nc2n1	3	-2	-3	5	7
CC(C)NC(=O)N(C)C[C@H]1Oc2c(NC(=O)Nc3ccc4c(c3)OCO4)cccc2C(=O)N([C@H](C)CO)C[C@@H]1C	-4	-20	83*	-6	-4
CC(=O)N(/N=C1\Sc2ccccc2C1=O)c1ccccc1C	-101	-72	-41	-66	-118
CC1=C(C(=O)OCc2ccc3c(c2)OCO3)C(c2ccccc2)NC(=O)N1 (configuration not stated)	71*	54*	69*	70*	47
O=C(CSc1nnc(-c2ccccn2)n1-c1ccc(Cl)cc1)Nc1ccc2c(c1)OCCO2	x	8	x	x	x
CC(=O)NC1C(O)OC(CO)C(O)C1O (configuration not stated)	9	-9	80*	-4	-5
CCOC(=O)c1sc(NC(=O)CNCc2cccnc2)c(C(=O)OCC)c1C	12	-23	-4	4	31
O=C(Cc1ccccc1)NC1CCCCN(Cc2cccc(Cl)c2)C1=O (configuration not stated)	x	-8	x	x	x
COc1ccc(C(CNC(=O)Nc2ccccc2)N2CCN(C)CC2)cc1 (configuration not stated)	-8	-5	52*	6	-9
COC(=O)C1CCCN(C(=O)C2CCN(S(=O)(=O)c3ccc([N+](=O)[O-])cc3)CC2)C1 (configuration not stated)	x	0	x	x	x
Cc1cccc(-c2cccc3c4c([nH]c23)[C@@H]2C[C@H]3[C@@H](C(=O)N2CC4)[C@H](C)ON3C)c1	x	-20	x	x	x
COc1ccccc1C(=O)N(CCC1CCCN1C)c1nc2ccccc2s1 (configuration not stated)	54	40	2	63*	52
O=C(NC1CCCC1)C1CCN(S(=O)(=O)c2ccc3[nH]c(=O)oc3c2)CC1	x	-5	x	x	x
CC(C)[C@H](N[C@@H](C)c1ccccc1)c1c(O)ccc2ccccc12	-40	4	66*	-21	12
CC1CCC2(CC1)CCN(CCCOC(=O)Nc1ccc3c(c1)OCO3)C2=O (configuration not stated)	x	-2	x	x	x
Cc1cc(C(=O)N2CCN(c3ccc(C(F)(F)F)cn3)CC2)c(C)o1	3	8	13	11	-9
COC(=O)c1ccc2c(c1)C(C)(C)C(/C=C/c1ccc(O)cc1)=[N+]2C	10	28	89*	47	10
Cc1cc(NC(=O)CSc2nnc(-c3ccco3)n2C)no1	-14	25	71*	-7	3
N#Cc1c2ccc([N+](=O)[O-])cc2[n+]([O-])n1-c1ccccc1	8	24	50*	18	43
SMILES	NCOA1 inh	SRC2 inh	EBV LMP1 NFkB	NCOA3 inh	LRH-1 inv ag
Oc1ccc(C2C=C(c3ccc(F)cc3)Nc3ncnn32)cc1 (configuration not stated)	66*	20	6	11	0
COc1ccc2nc(S(=O)Cc3ncc(C)c(OC)c3C)[nH]c2c1 (configuration not stated)	-6	-5	84*	4	9
CCOC(=O)/C(=C\c1ccccc1)C(=O)c1cc(C(C)=O)c(Nc2ccccc2)s1	5	10	53*	9	-1
COc1cc(C=O)ccc1OCCCOc1ccccc1C(=O)O	-39	60*	-25	-61	-90
CC(=NNC(=O)c1ccncc1)c1ccccc1O	11	2	27	-2	0
COC(=O)[C@H](C(C)C)N(CCCc1cn(CC2CCCCC2)nn1)S(=O)(=O)c1ccc(F)cc1Br	x	15	x	x	x
O=C(CSc1nnc(-c2ccc(Br)cc2)o1)Nc1cccc2ccccc12	-29	-6	2	1	-26
CC1CCN(c2ccc(-c3cccc(NC(=O)C(F)(F)F)c3)nn2)CC1	35	42	80*	12	0
COc1ccc(-c2csc3ncnc(NCCO)c23)cc1	54	59*	42*	54	12
CCOC(=O)C(=O)N1CCC(C(=O)NC2CCCc3ccccc32)CC1 (configuration not stated)	x	-6	x	x	x
N#CC(c1cccc(Cl)c1)c1ccc2c(C(F)(F)F)cc(C(F)(F)F)nc2n1 (configuration not stated)	22	28	35	41	99*
O=C(NCC1CCOCC1)c1ccc(OC2CCN(Cc3ccccn3)CC2)cc1	-3	-8	58*	6	-5
COc1ccc(C2=C(CN(C)C)C(c3ccccc3)c3ccccc3O2)cc1 (configuration not stated)	1	1	78*	4	12
CN(C)c1ccc(C(=O)OCc2ccccc2)cc1	-33	-59	-17	-23	-38
COc1cc(/C=N/NC(=O)c2cc(C3CC3)[nH]n2)ccc1O	-10	9	-4	10	2
Fc1ccc(-c2nnc(NC3=NCCCCC3)o2)cc1	-41	35	65*	-1	-61
Cc1scc(C(=O)N/N=C/c2ccco2)c1C	-75	-43	-5	-72	-55
CN(C)c1cccc(/C=C2\CC3(OC(=O)c4ccccc4)CCCN2C3)c1 (configuration not stated)	x	17	x	x	x
Cc1ccsc1/C=N/NC(=O)c1ccc2c(c1)OCCO2	-72	-16	59*	-37	-122
O=c1cc(Cl)nc2ccccn12	-14	8	71*	-28	4
COCC(=O)Nc1ccc2c(c1)[C@H]1C[C@@H](CC(=O)NCC3CC3)O[C@H](CO)[C@H]1O2	x	-9	x	x	x
